Values joined by “and” are separate entries in the source; they are usually repeats but may differ in a detail not shown here. Equal values may be shown once. In all, about 5,500 compounds went through this assay and about 2,000 (36%) were called active. Not shown: some 18% with an inconclusive outcome. Cut-off read from the data, not from the text of the source: active = normalized growth mostly below about 0.91 (no sharp cut-off); inconclusive = no clear call, values can overlap the other calls; inactive = mostly above about 0.92. This is one part of the list.
Assay: chemical genetic growth profiling, strain panel (AID 1159580);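 note: tested at 20 µM; growth read once vehicle control cultures reached saturation at 30 °C; 1 = growth at the plate median or of vehicle wells; lower values mean less growth of the strain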
Settings: S. cerevisiae deletion strains, growth OD

Measured: normalized growth

CS(=O)(=O)Nc1ccc([N+](=O)[O-])cc1Oc1ccccc1
inactive: locus YAL013W, strain DEP1, hits give low values 0.986 and 1 | locus YAL021C, strain ccr4, hits give low values 0.991 | locus YAL026C, strain drs2, hits give low values 0.991 | locus YAL030W, strain snc1, hits give low values 1 | locus YAL040C, strain CLN3, hits give low values 1 | locus YBL061C, strain skt5, hits give low values 0.994 | locus YBR009C, strain hhf1, hits give low values 0.971 | locus YBR021W, strain FUR4, hits give low values 0.994 | locus YBR023C, strain chs3, hits give low values 0.984 | locus YBR171W, strain sec66, hits give low values 0.988 | locus YBR229C, strain ROT2, hits give low values 0.958 | locus YBR231C, strain swc5, hits give low values 0.993 | locus YBR279W, strain paf1, hits give low values 0.994 | locus YCL011C, strain gbp2, hits give low values 0.996 | locus YCL016C, strain dcc1, hits give low values 0.997 | locus YCL029C, strain bik1, hits give low values 0.97 | locus YCL061C, strain MRC1 (second series), hits give low values 1.01 | locus YCL061C, strain MRC1, hits give low values 1 | locus YCL069W, strain vba3, hits give low values 0.997 | locus YCR088W, strain abp1, hits give low values 0.999 | locus YDL005C, strain med2, hits give low values 0.991 | locus YDL035C, strain GPR1, hits give low values 0.976 | locus YDL040C, strain nat1, hits give low values 0.985 | locus YDL074C, strain BRE1, hits give low values 0.944 | locus YDL101C, strain DUN1, hits give low values 0.964 | locus YDL134C, strain PPH21, hits give low values 0.999 | locus YDL185W, strain tfp1, hits give low values 0.971 | locus YDL192W, strain arf1, hits give low values 0.966 | locus YDR001C, strain nth1, hits give low values 0.993 | locus YDR069C, strain doa4, hits give low values 1.02 | locus YDR101C, strain arx1, hits give low values 0.98 | locus YDR137W, strain rgp1, hits give low values 0.857 | locus YDR150W, strain NUM1, hits give low values 0.983 and 1.02 | locus YDR159W, strain sac3, hits give low values 0.977 | locus YDR162C, strain NBP2, hits give low values 0.979 | locus YDR195W, strain ref2 1.01 | locus YDR297W, strain sur2, hits give low values 0.991 | locus YDR318W, strain mcm21, hits give low values 0.991 | locus YDR334W, strain swr1, hits give low values 1 | locus YDR335W, strain msn5, hits give low values 0.993 | locus YDR363W, strain ESC2, hits give low values 0.994 | locus YDR388W, hits give low values 0.977 | locus YDR392W, strain spt3, hits give low values 0.904 | locus YDR502C, strain sam2, hits give low values 0.943 | locus YEL003W, strain gim4, hits give low values 0.999 | locus YEL037C, strain rad23, hits give low values 0.995 | locus YEL061C, strain CIN8 (second series), hits give low values 0.988 | locus YEL061C, strain CIN8, hits give low values 0.979 | locus YER002W, strain NOP16, hits give low values 0.997 | locus YER015W, strain faa2, hits give low values 0.994 | locus YER016W, strain bim1, hits give low values 0.991 | locus YER110C, hits give low values 0.986 | locus YER111C, strain swi4, hits give low values 0.978 | locus YER155C, strain BEM2 (second series), hits give low values 0.991 | locus YER155C, strain BEM2, hits give low values 1 | locus YER167W, strain BCK2, hits give low values 1 | locus YFR010W, strain ubp6, hits give low values 1 | locus YGL078C, strain dbp3, hits give low values 0.978 | locus YGL086W, strain mad1, hits give low values 0.969 | locus YGL167C, strain pmr1, hits give low values 0.988 | locus YGL173C, strain kem1, hits give low values 0.995 | locus YGL227W, strain vid30, hits give low values 0.997 | locus YGL240W, strain doc1, hits give low values 0.995 | locus YGL248W, strain PDE1, hits give low values 0.946 | locus YGL253W, strain hxk2, hits give low values 1.01 | locus YGR078C, strain PAC10, hits give low values 0.96 and 1.02 | locus YGR135W, strain pre9, hits give low values 1.02 | locus YGR229C, strain SMI1, hits give low values 0.971 | locus YGR252W, strain gcn5, hits give low values 0.92 | locus YHR013C, strain ard1, hits give low values 0.967 | locus YHR027C, strain rpn1, hits give low values 0.995 | locus YHR030C, strain SLT2, hits give low values 0.995 and 1.02 | locus YHR079C, strain IRE1 (second series), hits give low values 0.977 | locus YHR079C, strain IRE1, hits give low values 1.04 | locus YHR094C, strain hxt1, hits give low values 0.98 | locus YHR129C, strain ARP1, hits give low values 0.987 | locus YHR142W, strain chs7, hits give low values 0.991 | locus YHR200W, strain rpn10, hits give low values 0.972 | locus YIL066C, strain RNR3, hits give low values 0.964 | locus YIL073C, strain SPO22, hits give low values 0.969 | locus YIL125W, strain kgd1, hits give low values 0.98 | locus YIR030C, strain dcg1, hits give low values 0.976 | locus YJL092W, strain hpr5, hits give low values 0.997 | locus YJL095W, strain BCK1 (second series), hits give low values 0.993 | locus YJL095W, strain BCK1, hits give low values 0.956 and 1.04 | locus YJL115W, strain asf1, hits give low values 0.999 | locus YJL129C, strain trk1, hits give low values 0.979 | locus YJL134W, strain LCB3, hits give low values 0.991 | locus YJL154C, strain vps35, hits give low values 0.992 | locus YJL164C, strain tpk1, hits give low values 0.992 | locus YJL166W, strain qcr8, hits give low values 0.997 | locus YJL168C, strain set2, hits give low values 0.98 | locus YJL187C, strain SWE1 (second series), hits give low values 0.949 | locus YJL187C, strain SWE1, hits give low values 0.996 | locus YJR043C, strain POL32, hits give low values 0.911

— PubChem BioAssay AID1159580 (chemical genetic matrix, 2015)
